# Compound activity as filed in PubChem.
# Sampled rows, rich in hits. Any-hit rate of the full collection: about 5.3%.
# PfM18AAP inh: PfM18AAP inhibitors, malaria aminopeptidase, primary screen, biochemical, QFRET, recombinant enzyme; M18 aspartyl aminopeptidase (Plasmodium falciparum 3D7); H-Glu-NHMec fluorogenic cleavage; inhibition, % at 7.35 µM; actives 1.2% (n = 290,000);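 active means inhibition above the campaign mean inhibition over all tested compounds plus 3 SD, cut at about 28% in these data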;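 further: 0% = plate median of test compound wells and 100% = 2 mM ZnCl2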
# SUMO Mot1 rescue: yeast Mot1-301 growth rescue at high temperature, primary screen, SUMOylation pathway inhibitor project, S. cerevisiae, ATP luminescence, 38.5C. AID 2716, 2010. actives 1% (n = 320,000). growth rescue, % at 18.8 µM. S. cerevisiae Mot1-301 growth rescue; percent above DMSO median, 100 means doubled;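 active means every valid replicate shows activation above 250% relative to neutral control wells; inactive means the rest, any valid replicate at or below 250%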;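 further: OY570 slx delta 5 strain wells were the positive control but not used for scaling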
# HIF act: HIF pathway transcriptional activators, primary screen, cell-based, U2OS HRE-luciferase, luminescence | U2OS HRE-luciferase reporter; normalized: DMSO 0%, desferrioxamine 100% | activation, % at 7.5 µM (by protocol) | actives 0.32% (n = 300,000) | AID 1910, 2009;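 active means mean activation of at least 10% of the iron chelator positive control signal, with at least half of replicates also reaching 10%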
# ALR H2O2 inh: inhibitors of human ALR sulfhydryl oxidase, primary screen, biochemical, H2O2 detection, HRP-luminol luminescence, single point | FAD-linked sulfhydryl oxidase ALR (Homo sapiens), P55789 | purified ALR, DTT oxidation | inhibition, % (concentration not given with the values) | actives 3.8% (n = 290,000) | AID 485317, 2010;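 active means mean replicate inhibition above about 79%, with every replicate also reaching it, limit read from the data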
# Target sequence (P55789 whole entry, looked up): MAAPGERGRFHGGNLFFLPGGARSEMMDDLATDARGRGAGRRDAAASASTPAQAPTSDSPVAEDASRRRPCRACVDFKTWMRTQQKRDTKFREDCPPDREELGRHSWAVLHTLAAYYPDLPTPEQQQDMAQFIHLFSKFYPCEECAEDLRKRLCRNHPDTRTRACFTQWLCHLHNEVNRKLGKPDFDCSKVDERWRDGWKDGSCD
# Numbers without * were called inactive; / = not tested or not shown; + = active, no number.
SMILES,PfM18AAP inh,SUMO Mot1 rescue,HIF act,ALR H2O2 inh
CCCOc1ccc(C(=O)C(CN2CCCC2)c2ccccc2)cc1 (centres undefined),4,-14,-4,96*
Cc1cc(C)c2c(=O)n(CC(=O)Nc3cccc(F)c3)sc2n1,65*,503,0,/
CCN(CC)C(=O)Cn1cc(S(=O)(=O)CC(=O)Nc2ccccc2C)c2ccccc21,0,1,0,/
Nc1ccc(Oc2cc(N)cc(Oc3ccccc3)c2)cc1,0,267,0,100*
COc1ccc(CCC(C)NCC(C)c2ccccc2)cc1 (centres undefined),-5,-3,-26,-2
O=C(NCCC(=O)N1CCCC(C(F)(F)F)C1)c1ccccc1Cl (centres undefined),-1,-26,0,-2
O=C(CCc1nnc2ccc(NCc3ccccc3)nn12)NC1CCCC1,-9,-5,0,1
CN(C)CCCNC(=O)c1cc(Br)ccc1O,23,-10,0,0
Cc1nc2oc3ccc(F)cc3c(=O)c2cc1C(=O)NC(C)(C)C,3,-3,4,4
Cc1ccc(O)c(C2=NCCNC(C(F)(F)C(F)F)=C2)c1,-5,417,1,99*
COc1ccc(OC)c(-n2c(-c3cc(-c4ccccc4)n[nH]3)n[nH]c2=S)c1,7,-9,0,66
COCCNC(=O)/C(C#N)=C/C=C/c1ccccc1[N+](=O)[O-],-12,-15,1,/
Cc1ccc(N(CC(=O)Nc2ccccc2C(=O)NCc2ccco2)S(=O)(=O)c2ccccc2)cc1C,0,-14,/,96*
O=C(CCCCCNC(=O)N1CCn2c1nc1ccccc12)N[C@@H](C(=O)O)c1ccccc1,-1,-5,0,-3
CCNc1nc(NCC)n2c(SCC(=O)Nc3ccc(NC(C)=O)cc3)nnc2n1,/,4,0,98*
COCCCNC(=S)Nc1cccc(S(=O)(=O)NC2=NCCC2)c1,0,43,0,2
Cc1ccc(CNS(=O)(=O)c2ccc3c(c2)n(C)c(=O)n3C)cc1,1,486,-4,-1
CC(=O)Nc1ccc(S(=O)(=O)NNC(=O)c2cccc([N+](=O)[O-])c2)cc1,15,-4,-1,8
CCCCNC(=S)Nc1ccc(F)cc1,-2,10,0,-3
Cc1cccc(Nc2n[nH]c(=S)s2)c1C,21,2,-1,99*
CCC(CC)c1nnc(NC(=O)c2cc(C(=O)OC)cc([N+](=O)[O-])c2)s1,30*,400*,/,1
C=CCN1C(=O)c2ccccc2Sc2ccc(C(=O)N3CCN(C)CC3)cc21,2,-2,10*,-5
O=C(c1ccccc1)c1ccc(OCCCN2CCCC2)cc1,6,+,1,-36
Cc1ccc(N(C(C)C(=O)Nc2ccc(S(=O)(=O)N3CCOCC3)cc2)S(C)(=O)=O)cc1 (centres undefined),5,-19,0,-6
C(=N\Nc1ccccn1)/c1ccc2c(c1)OCCO2,1,-14,1,98*
SMILES,PfM18AAP inh,SUMO Mot1 rescue,HIF act,ALR H2O2 inh
COCCCn1c(-c2ccc(Cl)cc2)n[nH]c1=S,24,-6,-2,95*
O=C(NNC(=O)c1sccc1-n1cccc1)c1ccc(Cl)cc1,0,-3,0,-8
Cn1c(SCC(=O)NCc2ccccc2)ncc(C(=O)Nc2ccccc2)c1=O,/,-13,-15,0
O=C(N/N=C(\c1ccccc1)c1cccnc1)c1cccc(F)c1,-7,27,89*,2
C[C@@H](CSc1ccc(Br)cc1)CN1CC[C@H](O)CCC1=O,/,8,/,-2
COCc1cc(C)nc(N2CCN(c3ccccc3)CC2)c1C#N,3,71,0,95*
O=C(O)CCn1cc(/C=C2/NC(=S)N(c3ccccc3)C2=O)c(-c2ccccc2)n1,6,-14,0,97*
Cc1ccc(NC(=O)O/N=C/c2c(C)nn(C(C)(C)C)c2C)cc1Cl,-17,-10,-4,-5
CCOc1ccc2nc(N3CCCCCC3)sc2c1,-1,24,1,90*
CCCCc1c(O)nc(SCC(=O)Nc2ccc3c(c2)CCC3)[nH]c1=O,1,-8,0,99*
CCC1Oc2ccccc2N(CC(=O)NCCCN2CCN(c3ccc(OC)cc3)CC2)C1=O (centres undefined),-1,12,0,17
Cc1cccc(N2CCN(C(=O)C(C)C)CC2)c1C,8,298,0,2
CCCN1C(=O)c2ccccc2NC1c1ccc(Cl)c(Cl)c1 (centres undefined),4,-5,1,3
Cc1ccc(CSCCNC(=O)c2ccc(C)cc2)cc1,-14,237,0,-5
O=C1NC(=O)/C(=C/c2cccc(O)c2)N1,8,312,0,2
CN(C)C(=O)/C(C#N)=C\c1cc(Br)c(Sc2ccc(Cl)cc2)o1,3,-13,/,93*
O=C(Nc1ccccc1N1CCCC1)C1CC(=O)N(Cc2ccccc2)C1 (centres undefined),/,-4,0,97*
CCOC(=O)N1CCN(S(=O)(=O)c2ccc(C(=O)N(CCN(CC)CC)c3nc4c(C)cccc4s3)cc2)CC1,-6,102,0,6
O=C1CCCc2c1[nH]c1ccccc21,-2,18,0,-1
Cc1[nH]c2ccccc2c1N=Nc1ccc(F)cc1,4,93,2,98*
CC1CCc2c(sc3ncnc(SCC(=O)Nc4ccc(C(=O)O)cc4)c23)C1 (centres undefined),2,4,0,22
CN(CC(=O)Nc1ccc(Cl)c(C(F)(F)F)c1)C(=O)/C=C/c1cccs1,/,8,/,/
COc1ccc(-c2ccc(CCC(=O)O)n2-c2ccccc2OC)cc1,23,-15,1,99*
CCN(CC(=O)Nc1c(F)cccc1F)C(=O)c1cc(C)oc1C,/,-17,0,2
O=[N+]([O-])c1cc(CS(=O)(=O)Oc2ccc(Cl)cc2)c(O)c([N+](=O)[O-])c1,/,-1,0,2
SMILES,PfM18AAP inh,SUMO Mot1 rescue,HIF act,ALR H2O2 inh
O=C(Nc1nnc(S(=O)(=O)N2CCOCC2)s1)c1ccc(Cl)cc1,2,18,0,-2
COc1ccc(C2NC(=O)C(C#N)=C(S)N2c2ccccc2)cc1OC (centres undefined),1,-5,0,94*
CCOC(=O)c1c(CSc2ccccc2)oc2cc(Br)c(O)c(CN(C)C)c12,1,149,0,82*
Cc1ccc(CNC(=O)c2ccc(CS(=O)Cc3ccccc3Cl)o2)cc1 (centres undefined),-7,-2,-1,99*
CN(C)S(=O)(=O)c1ccc(C(=O)OCC(=O)c2csc(N3CCCCC3)n2)cc1,/,0,/,1
Fc1ccc(-c2nc(-c3cnccn3)no2)c(Cl)c1,3,-14,0,0
Cc1nn(-c2ccc(Cl)cc2)c(=O)c2ccccc12,0,/,2,-15
Cc1ccc(C2C(C#N)=C(N)Oc3cc(N)ccc32)cc1 (centres undefined),7,-8,-1,96*
